The source made the active and inactive calls.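 Rule for the calls, unless noted: active = compounds whose cell count with miR-34 switched on is under 0.7 times the count with it off; inactive = the rest.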

A short description of experiment [1]: sensitizers of A549 cells to miR-34 induction, primary screen, imaging, A549 dox-inducible miR-34, nuclei and caspase counts (AID 1347080). Conditions: A549 miR-34 inducible, Hoechst nuclei count, 48 h.
Experiment [2] can be described thus: survival rescue of mitochondrial mutant cells in low glucose, primary screen, MELAS cybrids, Rieske KO mouse fibroblasts, CellTiter-Glo (AID 1508586;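 active = mean z-score across replicates of 1.96 or higher in either the MELAS or the Rieske mutant cell line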;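 note: z relative to plate mean and SD of compound and empty wells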). In general terms: ATP-based viability assays read luminescence as a measure of living cells.
[3] abbreviates: stronger effect = lower value, cell number ratio, induced over uninduced.
Where [4] appears, read: measured here: relative caspase fold change +Dox/-Dox.
Setting [5] is: measured here: total cells with miR-34 induction, stronger effect = lower value.
The mark [6] stands for this setting: measured here: total cells without miR-34 induction.
Setting [7] is: MELAS cybrid survival, CellTiter-Glo 48 h, stronger effect = higher value.
[8] abbreviates: Rieske KO mouse fibroblast survival, CellTiter-Glo 72 h.
Note: test concentration not given here.

As for `CN(C)C(=O)C(O)C(Cc1ccccc1)NC(=O)c1cc2cc(Cl)ccc2[nH]1` (configuration not stated), the fold change in experiment [1] (setting [3]) is 0.959 (inactive); in experiment [1] (setting [4]), 0.88. For the same compound, the cell count stood at 8860 in experiment [1] (setting [5]) and 9230 in experiment [1] (setting [6]). The z-score was -0.337 (inactive) in experiment [2] (setting [7]) and 0.715 in experiment [2] (setting [8]).
Turning to `CC(C)(C)c1cc(C(=O)C(C#N)=NNc2cccc(Cl)c2)no1`, the fold change in experiment [1] (setting [3]) was 0.873 (inactive); in experiment [1] (setting [4]), 0.45. Moreover, the results for the cell count in experiment [1] (setting [5]) and in experiment [1] (setting [6]) were 4320 and 4950, respectively. Further, the z-score is -0.557 (inactive) in experiment [2] (setting [7]) and -3.22 in experiment [2] (setting [8]).
Take `Cc1cc(Nc2cc(N3CCN(C)CC3)nc(C=Cc3ccccc3)n2)n[nH]1`: the fold change in experiment [1] (setting [3]) is 1.29 (inactive); in experiment [1] (setting [4]), 1.19. The results for the cell count in experiment [1] (setting [5]) and in experiment [1] (setting [6]) were 1120 and 872, respectively. For the same compound, the z-score in experiment [2] (setting [7]) was 1.43 (inactive); in experiment [2] (setting [8]), -2.06.
On to `COc1cc(C2Oc3cc(C4Oc5cc(O)cc(O)c5C(=O)C4O)ccc3OC2CO)ccc1O` (configuration not stated), for which the fold change in experiment [1] (setting [3]) is 0.923 (inactive); in experiment [1] (setting [4]) it was 0.695. Moreover, the cell count in experiment [1] (setting [5]) is 9600; in experiment [1] (setting [6]), 10400. In addition, the z-score in experiment [2] (setting [7]) was -0.412 (inactive); in experiment [2] (setting [8]) it was 0.872.
For the compound `O=C1CCC[C@@H]2[C@@H]3CCC[N+]4([O-])CCC[C@H](CN12)[C@@H]34` (some centres not stated), the fold change in experiment [1] (setting [3]) is 0.977 (inactive); in experiment [1] (setting [4]), 0.789. Besides, the results for the cell count in experiment [1] (setting [5]) and in experiment [1] (setting [6]) were 9620 and 9840, respectively. Moreover, the z-score is -0.359 (inactive) in experiment [2] (setting [7]) and 0.579 in experiment [2] (setting [8]).
In the case of `CC(C)(O)C1CC[C@@](C)([C@@H]2C(O)C[C@@]3(C)[C@@H]4CC(OC5OC(CO)C(O)C(O)C5O)[C@H]5C(C)(C)C(OC6OCC(O)C(O)C6O)CC[C@@]56C[C@]46CC[C@]23C)O1` (some centres not stated), the fold change is 0.936 (inactive) in experiment [1] (setting [3]) and 0.796 in experiment [1] (setting [4]). In addition, the cell count in experiment [1] (setting [5]) was 9300; in experiment [1] (setting [6]), 9940. Moreover, the values for the z-score in experiment [2] (setting [7]) and in experiment [2] (setting [8]) were -0.378 (inactive) and 0.478, respectively.
Consider `N#CC1CCCN1C(=O)CNC12CC3CC(CC(O)(C3)C1)C2` (configuration not stated), for which the figures for the fold change in experiment [1] (setting [3]) and in experiment [1] (setting [4]) were 0.959 (inactive) and 0.68, respectively. Besides, the cell count in experiment [1] (setting [5]) came to 8400; in experiment [1] (setting [6]), 8750. The z-score in experiment [2] (setting [7]) is -0.00674 (inactive); in experiment [2] (setting [8]), 0.11.
On to `CN1CCCN(C(=O)c2cccc(-c3ccc(C=C4C(=O)Nc5ccc(Cl)cc54)o3)c2)CC1`, for which the fold change in experiment [1] (setting [3]) is 0.79 (inactive); in experiment [1] (setting [4]), 4.28. The cell count in experiment [1] (setting [5]) is 2420; in experiment [1] (setting [6]), 3060. Further, the z-score in experiment [2] (setting [7]) is 0.13 (inactive); in experiment [2] (setting [8]), -0.12.
`CC(C)Oc1ccc(C(=O)NC(CNC(=O)CN(C)C)Cc2ccc(-c3cn4cccc(C(C)O)c4n3)cc2)cc1Cl` (configuration not stated): the fold change was 1 (inactive) in experiment [1] (setting [3]) and 0.389 in experiment [1] (setting [4]). The results for the cell count in experiment [1] (setting [5]) and in experiment [1] (setting [6]) were 1600 and 1590, respectively. Moreover, the figures for the z-score in experiment [2] (setting [7]) and in experiment [2] (setting [8]) were 1.36 (inactive) and -2.78, respectively.
`O=C(NCc1cccc(O)c1)Nc1nc(-c2ccncc2)cs1`: the fold change in experiment [1] (setting [3]) is 0.899 (inactive); in experiment [1] (setting [4]), 0.419. Also, the cell count in experiment [1] (setting [5]) was 2990; in experiment [1] (setting [6]) it was 3330. Further, the values for the z-score in experiment [2] (setting [7]) and in experiment [2] (setting [8]) were 0.152 (inactive) and -1.61, respectively.
As for `CC1(C)S[C@@H]2C(NC(=O)C(N)c3ccc(O)cc3)C(=O)N2C1C(=O)O` (some centres not stated), the fold change in experiment [1] (setting [3]) was 0.958 (inactive); in experiment [1] (setting [4]), 0.664. Further, the cell count in experiment [1] (setting [5]) turned out to be 9670; in experiment [1] (setting [6]), 10100. In addition, the z-score in experiment [2] (setting [7]) is -0.365 (inactive); in experiment [2] (setting [8]), 0.721.
With `O=CC(O)C(O)C(O)CO` (configuration not stated), the fold change in experiment [1] (setting [3]) is 0.913 (inactive); in experiment [1] (setting [4]), 0.975. Also, the cell count in experiment [1] (setting [5]) was determined as 7900; in experiment [1] (setting [6]), 8650. Moreover, the values for the z-score in experiment [2] (setting [7]) and in experiment [2] (setting [8]) were 0.55 (inactive) and -0.188, respectively.
For `[K+]`, the fold change was 0.939 (inactive) in experiment [1] (setting [3]) and 0.429 in experiment [1] (setting [4]). The cell count was found to be 7790 in experiment [1] (setting [5]) and 8290 in experiment [1] (setting [6]). Moreover, the z-score in experiment [2] (setting [7]) was 0.0668 (inactive); in experiment [2] (setting [8]), 0.0929.
`Cc1cc(CS(=O)(=O)c2ccccc2)cc(OCc2ccc(CN3CCCC3CO)cc2)c1` (configuration not stated): the values for the fold change in experiment [1] (setting [3]) and in experiment [1] (setting [4]) were 0.932 (inactive) and 0.28, respectively. The figures for the cell count in experiment [1] (setting [5]) and in experiment [1] (setting [6]) were 7820 and 8380, respectively. Further, the z-score in experiment [2] (setting [7]) was 0.0407 (inactive); in experiment [2] (setting [8]) it was 0.831.
In the case of `CNC(=O)C(Cc1ccccc1)NC(=O)C(CC(C)C)C(CSc1cccs1)C(=O)NO` (configuration not stated), the fold change is 0.843 (inactive) in experiment [1] (setting [3]) and 0.442 in experiment [1] (setting [4]). For the same compound, the cell count in experiment [1] (setting [5]) was 6630; in experiment [1] (setting [6]) it was 7870. The z-score in experiment [2] (setting [7]) is 0.43 (inactive); in experiment [2] (setting [8]), 1.14.
Consider `COc1cc(O)cc(C2CC(=O)c3c(O)cc(OC4OC(CO)C(O)C(O)C4OC4OC(C)C(O)C(O)C4O)cc3O2)c1` (configuration not stated), for which the figures for the fold change in experiment [1] (setting [3]) and in experiment [1] (setting [4]) were 0.921 (inactive) and 0.443, respectively. Also, the figures for the cell count in experiment [1] (setting [5]) and in experiment [1] (setting [6]) were 8090 and 8790, respectively. The z-score in experiment [2] (setting [7]) was -0.19 (inactive); in experiment [2] (setting [8]), -0.0453.
Turning to `O=C1c2c(O)cccc2[C@H]([C@@H]2OC(CO)C(O)C(O)C2O)c2cc(CO)cc(O)c21` (some centres not stated), the fold change is 0.88 (inactive) in experiment [1] (setting [3]) and 0.843 in experiment [1] (setting [4]). Moreover, the cell count in experiment [1] (setting [5]) worked out at 8560; in experiment [1] (setting [6]) it was 9720. The z-score in experiment [2] (setting [7]) was -0.344 (inactive); in experiment [2] (setting [8]) it was -0.143.
Take `C#C[C@@]1(O)CC[C@H]2[C@@H]3CCc4cc(O)ccc4[C@@H]3CC[C@@]21C`: the results for the fold change in experiment [1] (setting [3]) and in experiment [1] (setting [4]) were 0.952 (inactive) and 0.969, respectively. Further, the cell count in experiment [1] (setting [5]) came to 6120; in experiment [1] (setting [6]), 6420. The z-score in experiment [2] (setting [7]) was 0.773 (inactive); in experiment [2] (setting [8]), 0.776.
On to `NC1CC1c1ccc(-c2cccc(O)c2)cc1` (configuration not stated), for which the figures for the fold change in experiment [1] (setting [3]) and in experiment [1] (setting [4]) were 0.891 (inactive) and 0.382, respectively. Moreover, the cell count is 7530 in experiment [1] (setting [5]) and 8450 in experiment [1] (setting [6]). Besides, the values for the z-score in experiment [2] (setting [7]) and in experiment [2] (setting [8]) were -0.398 (inactive) and 0.0465, respectively.
Consider `CCOC(=O)C(CCc1ccccc1)NC(C)C(=O)N1Cc2ccccc2CC1C(=O)O` (configuration not stated), for which the fold change is 0.963 (inactive) in experiment [1] (setting [3]) and 1.71 in experiment [1] (setting [4]). The cell count in experiment [1] (setting [5]) turned out to be 8090; in experiment [1] (setting [6]), 8400. For the same compound, the z-score in experiment [2] (setting [7]) was 0.0216 (inactive); in experiment [2] (setting [8]), -0.419.
With `C[C@]12CCC(=O)C=C1[C@@H]1C[C@@H]1[C@H]1[C@@H]3[C@@H]4C[C@@H]4[C@]4(CCC(=O)O4)[C@@]3(C)CC[C@H]12`, the fold change is 0.956 (inactive) in experiment [1] (setting [3]) and 0.848 in experiment [1] (setting [4]). The cell count in experiment [1] (setting [5]) is 6880; in experiment [1] (setting [6]), 7200. The values for the z-score in experiment [2] (setting [7]) and in experiment [2] (setting [8]) were -0.459 (inactive) and 0.378, respectively.
Consider `Cc1onc(-c2c(Cl)cccc2Cl)c1C(=O)NC1C(=O)N2C1SC(C)(C)C2C(=O)O` (configuration not stated), for which the fold change was 0.869 (inactive) in experiment [1] (setting [3]) and 0.56 in experiment [1] (setting [4]). The cell count was found to be 8500 in experiment [1] (setting [5]) and 9780 in experiment [1] (setting [6]). Moreover, the z-score is -0.165 (inactive) in experiment [2] (setting [7]) and -0.146 in experiment [2] (setting [8]).
